From PubChem BioAssay
AmpC no deterg – AmpC beta-lactamase inhibition without detergent; AmpC nitrocefin hydrolysis, absorbance 480 nm, 0.0001% Triton; 330,000 compounds, 0.52% hits; Potency, µM (highest dose often 57.1 µM), for the others: at the highest dose activity change, negative = inhibition, actives largely listed as inhibitors; P00811;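 also: plate controls were no compound for no effect and no enzyme for full effect; nearly all actives have a fitted effect of over 20% in size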
Target sequence (P00811 whole entry, looked up): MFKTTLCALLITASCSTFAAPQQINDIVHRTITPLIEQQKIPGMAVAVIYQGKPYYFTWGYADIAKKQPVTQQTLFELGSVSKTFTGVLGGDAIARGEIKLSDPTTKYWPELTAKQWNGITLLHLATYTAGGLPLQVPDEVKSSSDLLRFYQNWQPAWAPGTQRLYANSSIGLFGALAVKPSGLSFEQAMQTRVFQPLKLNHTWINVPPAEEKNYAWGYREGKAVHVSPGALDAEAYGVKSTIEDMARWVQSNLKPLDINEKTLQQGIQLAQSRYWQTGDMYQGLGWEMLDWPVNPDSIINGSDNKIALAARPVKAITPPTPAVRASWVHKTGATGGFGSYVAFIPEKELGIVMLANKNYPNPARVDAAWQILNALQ
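AmpC (5.3 nM in the dispensed reagent) in 20 mM phosphate pH 7.0 with 0.01% (detergent screen) or 0.0001% Triton X-100 was preincubated with compounds for 15 min at room temperature. Nitrocefin was then added from an 800 uM solution, and hydrolysis was followed at 480 nm.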
Pf growth 96h – P. falciparum growth inhibition at 96 hour, primary screen for plastid delayed-death inhibitors. 320,000 compounds, 6.9% hits. Potency, µM (highest dose often 28.7 µM), inactives show top-dose activity change, negative = inhibition, hits mostly inhibitors. P. falciparum luciferase reporter growth, 96 h
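96 h incubation, 37 C, 5% CO2, of luciferase-reporter P. falciparum-infected RBCs (2% hematocrit, 0.05% parasitemia final) with test compounds; endpoint luminescence.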
HCV inh – blocks hepatitis C virus. Huh7.5.1 HCVcc-Cre infection, luciferase reporter, 44 h. Potency, µM (titrated, usually from 41.8 µM), inactives show at the top dose activity change, negative = inhibition, usual class: inhibitors. 340,000 compounds, 3.4% hits. AID 651820
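Whole-lifecycle infectious HCVcc-Cre system; cells 1,000/well, compound then virus (~0.5 moi) added 4 h after plating, 44 h culture. Luciferase read 15 sec following 15 min substrate incubation, room temp.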
Pf growth 48h – inhibits P. falciparum growth in the first generation, 48 h | P. falciparum luciferase growth in erythrocytes, 48 h | Potency, µM (top dose mostly 28.7 µM), for the others: at the highest dose activity change, negative = inhibition, most hits filed as inhibitors | 310,000 compounds, 5.9% hits | AID 504832
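A one-generation exposure of luciferase-tagged malaria parasites in RPMI 1640/Albumax erythrocyte culture, 37 C and 5% CO2. Inhibition is inferred from decreased luminescence after adding detection reagent.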
AmpC detergent – inhibitors of E. coli AmpC beta-lactamase with detergent | AmpC hydrolysis of nitrocefin, absorbance 480 nm, 0.01% Triton | Potency, µM (titrated, usually from 114 µM), for inactives: at the highest dose activity change, negative = inhibition, actives largely listed as inhibitors | 370,000 compounds, 0.041% hits | AID 485294;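 also: 0% = no-compound wells and -100% = no-enzyme wells; nearly all actives have a fitted effect of over 25% in size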
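20 mM phosphate pH 7.0 + 0.01% (detergent screen) or 0.0001% Triton X-100; 5.3 nM AmpC reagent; cpd preinc 15 min RT; nitrocefin (800 uM stock) to start; A480 q20 s × 4 min; Activity was normalised to no-enzyme and no-compound control wells.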
AMA1 RON2 block – AMA1-RON2 (P. falciparum) interaction inhibition; AlphaScreen AMA1-biotinylated RON2 peptide binding; Potency, µM (series often up to 58.2 µM), without a hit: at the top dose activity change, negative = inhibition, hits mostly inhibitors; 360,000 compounds, 0.2% hits; AID 720542;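 also: 0% = vehicle wells and -100% = peptide control; nearly all actives have a fitted effect of over 45% in size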
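AMA1 (3D7) with his tag at 25 nM final met compounds first, then biotinylated RON2 peptide at 25 nM; detection used donor plus acceptor beads, 10 µg/mL apiece, read by AlphaScreen after 30 min at room temperature.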
Starred values were filed as active, the others as inactive; ? = inconclusive; · = no result given. The list is not random: actives were taken first. Their share in the collection is about 11%. Calls follow the shape of the dose curve; as a rule, active = well fitted curve in the direction sought with a large enough effect; inconclusive = small, poorly fitted or top-dose-only effect, or another doubt; inactive = no such curve, though single readings can be large; an effect the other way counts as inactive or inconclusive. Unless noted, % is scaled to controls: 0 for no effect and ±100 for the full control effect; potency is read from the fitted curve at half-maximal effect.

SMILES	AmpC no deterg	Pf growth 96h	HCV inh	Pf growth 48h	AmpC detergent	AMA1 RON2 block
COc1cc2c(cc1OC)CN(C1CC(=O)N(c3c(C)cccc3C)C1=O)CC2 (centres undefined)	12.5%	?	-1.6%	6.57µM*	3.8%	-1.4%
CCOC(=O)CCNC(=O)N1CCCC(N2CCN(c3ccc(OC)cc3)CC2)C1 (centres undefined)	-5.0%	2.94µM*	-23.2%	-2.0%	-11.0%	-18.4%
O=C(CSc1nnc(Nc2ccccc2F)s1)c1cc2ccccc2o1	35.5µM*	9.3%	2.6%	24.0%	-5.8%	13.3%
Cc1cccc(-n2c(C)cc(/C=N\NC(=O)c3ccco3)c2C)c1	-21.1%	13.1%	?	8.28µM*	3.4%	46.9%
O=C(CNc1cccc(S(=O)(=O)N2CCCC2)c1)Nc1ccc(C(F)(F)F)cc1	1.3%	1.85µM*	10µM*	4.15µM*	3.3%	1.4%
COc1ccc(S(=O)(=O)N2CCCCCC2)cc1C(=O)N1CCN(c2ccc(F)cc2)CC1	·	·	-29.5%	·	·	-8.6%
COc1cccc(C2C3=C(N=c4s/c(=C\c5cccc(O)c5)c(=O)n42)c2ccccc2CC3)c1OC (centres undefined)	-51.4%	?	?	2.33µM*	-10.7%	-1.7%
CC(C)CC(NC(=O)OC(C)(C)C)c1cn([C@@H](Cc2cc3ccccc3[nH]2)C(=O)N2CCN(C(=O)OC(C)(C)C)CC2)nn1 (some centres undefined)	164.6%	5.22µM*	?	?	10.8%	-12.0%
COc1cccc(CNC(=O)CSc2n[nH]c(-c3ccccc3Cl)n2)c1OC	·	·	·	·	1.8%	·
CSC1=C(C#N)C(c2ccccc2Cl)C2=C(N1)c1ccccc1C2=O (centres undefined)	-33.4%	?	7.8%	-13.4%	?	9.3%
COc1ccc(C)cc1NC(=O)Cn1c(=O)ccc2cc(S(=O)(=O)N3CCC(C)CC3)ccc21	·	·	·	·	1.1%	·
COc1ccc(C(=O)NC(=S)N(C)C2CCCCC2)cc1Br	-3.0%	3.7µM*	-16.1%	?	-7.4%	50.6%
Cc1ccc(S(=O)(=O)NCC(=O)N(CC(=O)NCc2ccco2)Cc2ccco2)cc1	-4.8%	13.1µM*	-1.5%	3.4%	-0.5%	-1.1%
O=C(CSc1ccc2nnc(CCNS(=O)(=O)c3ccccc3)n2n1)Nc1ccccc1C(F)(F)F	·	·	·	·	4.3%	·
COc1ccc(-c2nn(-c3ccccc3)cc2C(N)=O)cc1OC	-7.5%	14.7µM*	9.8%	41.8%	-8.7%	19.9%
Cc1nn(-c2ccccn2)c2c1C(c1ccccc1Cl)C1=C(N2)c2ccccc2C1=O (centres undefined)	-44.0%	11.7µM*	?	?	?	-14.1%
COc1ccc([N+](=O)[O-])cc1NCC(=O)Nc1cccc(S(=O)(=O)N2CCCC2)c1	-32.9%	?	?	5.22µM*	?	-25.3%
O=C(O)C1Nc2c(C(=O)N3CCOCC3)cccc2C2C=CCC12 (centres undefined)	-18.8%	0.3%	15.0%	-9.7%	?	-11.3%
Clc1ccccc1-c1nnc(-c2ccccc2CNc2ccc(Br)cc2)o1	·	·	·	·	8.6%	·
Cc1ccc(C(=O)n2nc(C)c(S(=O)(=O)N3CCCCCC3)c2C)cc1C	·	·	·	·	-0.7%	·
O=C(CSc1ccccc1)NCc1ccc2c(c1)CCN2C(=O)c1ccc(F)cc1	·	·	·	·	-6.4%	·
CCC1CN(C(=O)N2CCC(C(=O)N3CCN(c4ccccc4)CC3)CC2)c2ccccc2O1 (centres undefined)	·	·	·	·	6.2%	·
COc1ccc(-c2nc(CN3CCCCC3c3cccnc3)c(C)o2)c(F)c1 (centres undefined)	104.3%	?	?	9.28µM*	2.7%	4.1%
CCOC(=O)c1sc(NC(=O)c2cccs2)cc1C	-39.6%	·	?	1.4%	-1.5%	3.0%
CC(=O)Nc1ccc(/C(C)=N/Nc2nc(Nc3ccccc3)nc(N3CCOCC3)n2)cc1	64.1%	26.4%	?	2.08µM*	-2.9%	70.0%
SMILES	AmpC no deterg	Pf growth 96h	HCV inh	Pf growth 48h	AmpC detergent	AMA1 RON2 block
CCOC(=O)c1sc(=S)n(-c2ccccc2Cl)c1SC	-25.5%	2.62µM*	-18.0%	13.1µM*	?	5.5%
O=C(CSc1ncc2c(n1)-c1ccccc1N(Cc1ccc(Cl)cc1)S2(=O)=O)c1ccccc1	·	·	·	·	4.6%	·
CC(=O)N[C@@H](CC(=O)O)C(=O)N[C@@H](CCC(=O)O)C(=O)O	·	4.26µM*	·	?	·	·
COC(=O)c1ccc(OC)c(Cn2c(=O)n(-c3ccc(C)cc3)c(=O)c3c2cnn3C)c1	·	·	·	·	-6.3%	·
O=C(NC1CCCCC1)c1cc(Nc2cccc(C(F)(F)F)c2)nc2ccccc12	·	·	·	·	-4.3%	·
Cc1cc(C)c(C)c(OCCCCN(C)Cc2ccccc2)c1	45.2%	13.1µM*	0.2%	?	-15.7%	-3.7%
Cc1nn(C)c2c1c(-c1ccccc1)cc(=O)n2CC(=O)NC(C)C	·	·	·	·	-0.1%	·
Cc1noc(NS(=O)(=O)c2ccc(NC(=O)/C=C/c3ccc(C(C)C)cc3)cc2)c1C	-23.8%	10.4µM*	-5.6%	32.9%	4.7%	-3.6%
COc1ccc(S(=O)(=O)Nc2ccc3cn[nH]c3c2)cc1C	-52.1%	125.7%	-19.9%	10.3%	-4.8%	8.0%
CCOC(=O)c1cnc(SCC(=O)Nc2ccc(NC(C)=O)c(OC)c2)nc1N	-9.2%	39.3%	12.1%	10.9%	-10.9%	13.0%
O=C(Nc1ccccc1)N1CCCN(c2ccc(C(F)(F)F)cc2[N+](=O)[O-])CC1	-0.5%	10.4µM*	-17.8%	13.1µM*	0.6%	1.9%
COCCNC(=O)CSc1nc(-c2ccc(C)cc2)nc2c1c(=O)n(C)c(=O)n2C	·	·	·	·	3.9%	·
CN(C)c1ccc(/C=C/C(=O)c2cc(Cl)ccc2O)cc1	-26.6%	18.5%	?	-7.0%	0.3%	14.1µM*
CN(C)CCCN(C(=O)c1ccc(C(=O)c2ccccc2)cc1)c1nc2ccc(F)cc2s1	149.1%	91.6%	-8.0%	?	?	-20.0%
Nc1nc(N)c2[nH]cnc2n1	·	·	6.31µM*	·	·	13.7%
O=C(Nc1cccnc1)Nc1ccc2c(c1)OCO2	-13.4%	·	0.9%	131.6%	-13.3%	-11.0%
CC(C)C[C@H]1CN=C(Nc2ccccc2)N1CC1CCCCCC1	0.9%	10.4µM*	?	?	-14.9%	5.8%
Cc1oc(-c2ccccc2)nc1CNS(=O)(=O)c1ccc(Cl)cc1	·	·	·	·	-0.9%	·
CCc1cccc(NC(=O)Cn2c(=O)n(CC3CCC(C(=O)NCCc4ccccc4)CC3)c(=O)c3ccccc32)c1 (centres undefined)	·	·	·	·	-2.8%	·
CCCN(CC(=O)Nc1ccccc1OC)C(=O)c1cc(S(=O)(=O)NCc2ccccc2)ccc1C	15.7%	?	·	?	5.8%	39.3%
